# Several values for one entry are separate records, joined by “and”; a condition that tells them apart may be missing. Equal values may be shown once. Records with an inconclusive call do not appear. Activity calls are given as the source filed them. Rule for the calls, unless noted: active = hit-call score of the fitted dose curve at least 0.9, where 1 is the maximum; inconclusive = response in the unintended direction; inactive = score below 0.9.
# Columns and labels:
# [1] = CCTE_Mundy_HCI_Cortical_Synap_Neur_Matur_NeuriteCount: CCTE's Synaptogenesis and Neurite Maturation Assay in rat cortical cells for Neurite Count, Mundy Lab (AID 2284222; active = hit-call score of the fitted dose curve at least 0.9, where 1 is the maximum; inactive = score below 0.9;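 for outcome: exposure from day 7 to day 12 in vitro with readout at day 12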)
# Procedure, shortened: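 Rat primary cortical cells; AraC added at DIV 5, chemicals dosed with media change at DIV 7 through DIV 12. MAP2/synaptophysin/Hoechst immunostaining, high-content imaging of neurite number; fitted relative to DMSO.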
# [2] = CCTE_Mundy_HCI_hNP1_Pro_ResponderAvgInten: CCTE's Proliferation Assay in human neuroprogenitor cells, Mundy Lab (AID 2284224);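 note: human neural progenitor cells hNP1 derived from WA09 embryonic stem cells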
# Procedure, shortened: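 Proliferation was scored as BrdU labelling intensity in human neural progenitors derived from WA09 embryonic cells, measured 26.25 hours after chemical dosing. Activity was fitted relative to DMSO.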
# [3] = CCTE_Mundy_HCI_hN2_NOG_NeuriteCount: CCTE's Neurite Outgrowth Assay in human hN2 cells for Neurite Count, Mundy Lab (AID 2284219)
# Procedure, shortened: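 In this morphology assay, hNP1-derived neurons received test chemical 2 h post-plating and were fixed two days later in warm paraformaldehyde/sucrose containing Hoechst 33342. Neurites, labelled by rabbit anti-βIII-tubulin (1:800) and Alexa Fluor-488 (1:500), were counted automatically.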
# [4] = CCTE_Mundy_HCI_hN2_NOG_NeuriteLength: CCTE's Neurite Outgrowth Assay in human hN2 cells for Neurite Length, Mundy Lab (AID 2284220)
# Procedure, shortened: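 Plate hNP1-derived neurons, then add chemical 2 h later as a 1/10 dilution. Stain with anti-βIII-tubulin then Alexa Fluor-488 secondary, and image automatically to measure neurite length.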
# [5] = CCTE_Mundy_HCI_hN2_NOG_NeuronCount: CCTE's Neurite Outgrowth Assay in human hN2 cells for Neuron Count, Mundy Lab (AID 2284221)
# Procedure, shortened: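 Read-out is the number of betaIII-tubulin-positive neurons imaged by automated high-content analysis, with DMSO as negative control.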
smiles,measurement,setting,value
N#Cc1nn(-c2c(Cl)cc(C(F)(F)F)cc2Cl)c(N)c1S(=O)C(F)(F)F (centres undefined),outcome,[1],inactive
same,outcome,[2],inactive
C=CCC1=C(C)[C@@H](OC(=O)[C@@H]2[C@@H](C=C(C)C)C2(C)C)CC1=O,AC50,[1],23.7 µM (active)
same,outcome,[2],inactive
CNC(=O)ON=CC(C)(C)SC,outcome,[3],inactive
same,outcome,[4],inactive
same,outcome,[5],inactive
same,outcome,[1],inactive
CCCCOC(=O)c1ccccc1C(=O)OCCCC,AC50,[1],85.8 µM (active)
COP(=S)(OC)Oc1nc(Cl)c(Cl)cc1Cl,AC50,[1],27.9 µM (active)
CCCCC(CC)COC(=O)c1ccccc1C(=O)OCC(CC)CCCC (centres undefined),outcome,[3],inactive
same,outcome,[4],inactive
same,outcome,[5],inactive
same,AC50,[1],4.84 µM (active)
same,AC50,[2],9.27 µM (active) and 3.62 µM (active)
COP(N)(=O)SC (centres undefined),outcome,[3],inactive
same,outcome,[4],inactive
same,outcome,[1],inactive
CCOC(=O)CC(SP(=S)(OC)OC)C(=O)OCC (centres undefined),AC50,[3],34.8 µM (active)
same,AC50,[4],34.2 µM (active)
same,AC50,[5],33.6 µM (active)
same,outcome,[1],inactive
same,outcome,[2],inactive
Cc1ccc(-c2c(Cl)nc(C#N)n2S(=O)(=O)N(C)C)cc1,AC50,[1],80.2 µM (active)
same,AC50,[2],50 µM (active)
C=CCC1=C(C)C(OC(=O)C2C(C=C(C)C)C2(C)C)CC1=O (centres undefined),outcome,[1],inactive
CO/C=C(/C(=O)OC)c1ccccc1Oc1cc(Oc2ccccc2C#N)ncn1,AC50,[1],4.78 µM (active)
CC(C)(C)c1ccc(CSc2cnn(C(C)(C)C)c(=O)c2Cl)cc1,AC50,[1],0.00118 µM (active)
same,AC50,[2],4.85 µM (active)
CN(C)C(=S)SSC(=S)N(C)C,AC50,[1],0.0585 µM (active)
same,AC50,[2],0.0771 µM (active)
CCCCNC(=O)n1c(NC(=O)OC)nc2ccccc21,outcome,[1],inactive
C=CC1(C)OC(=O)N(c2cc(Cl)cc(Cl)c2)C1=O (centres undefined),outcome,[1],inactive
same,outcome,[2],inactive
